Assay outcomes: PubChem BioAssay, National Center for Advancing Translational Sciences (NCATS)
IL1B secr inh – qHTS for Inhibitors of Inflammasome Signaling: IL-1-beta AlphaLISA Primary Screen; THP-1 LPS/ATP IL-1B secretion, AlphaLISA, 16 h; active compounds read low; activity change, % at 57.5 µM; actives 4.7% (n = 360,000); AID 743279, 2014; in the data active means activity change below about -50%; inconclusive means mostly about -30% to -49%; further: on the % scale 0 is the no-effect control and ±100 the full control effect
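Secreted IL-1B measured by AlphaLISA bead assay after 16 h compound exposure of THP-1 cells; compounds (final up to 57.5 uM) added 1 h before LPS (250 ng/mL) and ATP (1.25 mM) stimulation; lower signal means less secretion.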
MCF10A rerep – A quantitative high throughput screen for small molecules that induce DNA re-replication in MCF 10a normal breast cells; actives 2.9% (n = 350,000); Potency, µM (top dose mostly 46.1 µM), for the others: at the highest dose activity, positive = re-replication, actives largely listed as activators; MCF 10A DNA re-replication, Hoechst nuclear intensity, 48 h; AID 624296, 2012; further: potency means the concentration at half of the fitted maximal effect; % of control where 0% means no effect; nearly all actives have a fitted effect of over 50% in size
KB-3-1 cytotox – qHTS assay for MDR1-selective chemotherapeutics: Primary screen using the parental adenocarcinoma cell KB-3-1. KB-3-1 viability, CellTiter-Glo ATP luminescence, 72 h. Potency, µM (top dose mostly 46.1 µM), actives largely listed as cytotoxic. actives 1.4% (n = 400,000). AID 1347075, 2019; further: potency means the concentration at half of the fitted maximal effect; on the % scale 0 is the no-effect control and ±100 the full control effect; nearly all actives have a fitted effect of over 60% in size
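KB-3-1 cells, DMEM (no phenol red) + 10% FBS; compound by pin transfer, 72 h, 37 °C. Readout: CellTiter-Glo luminescence after 10 min. Data normalized, curve-fitted.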
SW480 rerep – A quantitative high throughput screen for small molecules that induce DNA re-replication in SW480 colon adenocarcinoma cells; actives 1.8% (n = 340,000); SW480 DNA re-replication, Hoechst DNA content imaging, 48 h; Potency, µM (top dose mostly 46.1 µM), inactives show top-dose re-replication activation, most hits filed as activators; AID 624297, 2012; further: potency means the concentration at half of the fitted maximal effect; % of control where 0% means no effect; nearly all actives have a fitted effect of over 55% in size
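Treated cells incubate 48 hr (37 C, 5% CO2), are stained 40 min with Hoechst, and nuclear fluorescence is enumerated; a rise in nuclei with high DNA signal marks re-replication.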
KB-V1 cytotox – qHTS assay for MDR1-selective chemotherapeutics: Primary screen using the drug-selected MDR subline cells KB-V1 | KB-V1 MDR cells viability, CellTiter-Glo, 72 h | AID 1347076, 2019 | Potency, µM (top dose mostly 46.1 µM), hits mostly cytotoxic | actives 3.4% (n = 400,000); further: potency means the concentration at half of the fitted maximal effect; on the % scale 0 is the no-effect control and ±100 the full control effect; nearly all actives have a fitted effect of over 60% in size
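KB-V1 MDR subline cells in DMEM (phenol-red free, 10% FBS) exposed to compounds in qHTS concentration series for 72 h at 37 degrees C. Viability read by CellTiter-Glo luminescence; concentration-effect curves fitted after normalization and correction.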
Numbers without * were called inactive; i = inactive; u = inconclusive; x = no result given. Most compounds without a hit are left out; they make up all but 9.9% or so of the library. Unless noted, the call rests on the fitted dose curve; in most records, active means well fitted curve in the direction sought with a large enough effect; inconclusive means small, poorly fitted or top-dose-only effect, or another doubt; inactive means no such curve, though single readings can be large; an effect the other way counts as inactive or inconclusive.

SMILES	IL1B secr inh	MCF10A rerep	KB-3-1 cytotox	SW480 rerep	KB-V1 cytotox
CCOC(=O)c1cnc(SCc2ccc(C(C)(C)C)cc2)nc1N	-1.5	14.7%	23.1µM*	12.6%	u
CCOC(=O)c1c(C)[nH]c(C(=O)COC(=O)c2oc3ccc(OC)cc3c2C)c1C	-3.0	-1.2%	16.4µM*	-9.5%	10.3µM*
CCOc1ccc2ccccc2c1C(=O)N1CCN(c2ccccc2)CC1	21.5	13µM*	23.1µM*	u	4.11µM*
Cc1cccc(-c2cc(C(=O)O)c3c(-c4ccc(F)cc4)[nH]nc3n2)c1	x	x	i	x	i
CC(C)c1ccc(NC(=O)N2CCc3ccccc3C2)cc1	-59.1*	4.5%	i	-7.2%	i
CC(=O)Nc1ccc(S(=O)(=O)NC2(C(F)(F)F)NC(=O)N(CCc3ccc(F)cc3)C2=O)cc1 (centres undefined)	x	x	i	x	i
CCN(CC)C(=O)CSc1ncnc2sccc12	14.3	-7.6%	i	-7.6%	i
COc1cc2c(c(OC)c1OC)-c1ccc(SC)c(=O)cc1C(NC(=O)c1ccccc1)CC2 (centres undefined)	u	u	0.0092µM*	0.0146µM*	0.731µM*
CCOc1ccc(CCNC(=O)C2CSC3(C)CCC(=O)N23)cc1OCC (centres undefined)	-4.3	4.9%	i	-0.6%	i
Cc1n[nH]c(C)c1CCc1nc2c3ccccc3nc(SCC(=O)Nc3ccccc3F)n2n1	60.2	u	i	-0.5%	i
Cc1cccc(-n2ncc3c(N4CCCc5ccccc54)ncnc32)c1	13.4	11.6µM*	u	20.6µM*	8.2µM*
CCOC(=O)c1c(-c2cccs2)csc1NC(=O)CSc1ncn[nH]1	41.6	u	i	1.9%	20.6µM*
Cc1cc(C)c(S(=O)(=O)NCC2CCC(C(=O)NCCc3ccccc3)CC2)c(C)c1 (centres undefined)	x	x	i	x	i
CCn1c(Cc2ccc(OC)cc2)nc2ccccc21	-50.5*	23.1%	i	2.5%	u
O=C(CCS(=O)(=O)c1ccccc1)Nc1ccc(N2CCN(Cc3ccccc3)CC2)cc1	3.1	u	i	2.9%	u
Cc1cc(C)c(OCCCCNCc2ccccc2)c(Cl)c1	-86.0*	23.1µM*	u	u	8.2µM*
CCOC(=O)c1scc(-c2ccccc2)c1S(=O)(=O)N1CCN(c2ccc(Cl)cc2)CC1	x	x	i	x	i
O=C(c1nnsc1S(=O)(=O)c1ccc(Cl)cc1)N1CCOCC1	-106.4*	3.55µM*	u	u	i
CCOc1ccc(Cn2c3ccc(OC)cc3c3nc4ccccc4nc32)cc1	12.9	5.8µM*	u	-4.0%	i
CN1C(=O)/C(=C/c2coc3ccc(O)cc3c2=O)SC1=S	13.7	3.1%	i	2.1%	i
Cc1cccc2sc(NNC(=O)c3cc(-c4cccs4)nc4ccccc34)nc12	137.0	18.4µM*	u	u	u
CC(C)(C)Cc1c(-c2ccc(Br)cc2)nc2ccc(Cl)cn12	60.6	x	u	x	i
Nc1ncnc(Nc2ccccc2Cl)n1	-23.2	-0.2%	i	-17.5%	i
O=C(Nc1nc(=O)c2ccccc2s1)c1ccc(Cl)cc1	14.3	-1.7%	i	4.8%	i
CC1(C)CC2CC(C)(CN2C(=O)NC(=O)c2ccccc2)C1 (centres undefined)	4.0	3.2%	i	-0.4%	u
COc1cccc(CNC(=O)C2Cc3cc(S(=O)(=O)N4CCCCCC4)ccc3N2C(C)=O)c1 (centres undefined)	x	x	i	x	u
O=C(Nc1ccc(F)c(Cl)c1)C1Cc2c(-c3ccc4c(c3)OCO4)ccnc2O1 (centres undefined)	u	x	i	x	i
COc1ccc(OC)c2c(/C=C/c3c(C)[nH]c4ccccc34)ccnc12	x	x	u	x	20.6µM*
O=c1cc(-c2ccco2)oc2c1ccc1ccccc12	-22.0	9.3%	i	1.3%	i
Cc1ccc(N=C2NC(=O)CS2)cc1C	-2.1	19.6%	u	-8.1%	9.2µM*
